Only some compounds are listed: those with a hit (about 2.2% of all), similar ones and a draw of the others.
dFosB act-1 = enhances mouse delta FosB homodimer DNA binding; P13346; purified delta FosB, TAMRA-CDK5 oligo fluorescence polarization; percent of positive-control signal above neutral wells; activation, % at 25 µM; 0.99% of 340,000 active;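 active means mean activation above about 17%, with every replicate also reaching it, limit read from the data, passing the limit was not always enough; inconclusive means only one of the two conditions met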
Target sequence (P13346 whole entry, looked up): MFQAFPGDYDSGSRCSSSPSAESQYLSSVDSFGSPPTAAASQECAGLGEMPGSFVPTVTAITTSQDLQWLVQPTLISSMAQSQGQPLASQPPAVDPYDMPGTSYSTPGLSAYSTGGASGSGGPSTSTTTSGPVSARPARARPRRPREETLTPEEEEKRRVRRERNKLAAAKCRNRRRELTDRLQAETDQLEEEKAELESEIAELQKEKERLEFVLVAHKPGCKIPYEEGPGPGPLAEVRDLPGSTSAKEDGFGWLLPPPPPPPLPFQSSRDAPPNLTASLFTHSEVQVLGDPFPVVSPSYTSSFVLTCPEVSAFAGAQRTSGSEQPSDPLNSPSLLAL
NALP1 inh = NALP1 inhibition; AID 2071; 0.61% of 280,000 active; S. cerevisiae NALP1/ASC/caspase-1 growth, X-gal OD620, 72 h; inhibition, % at 10 µM; in the data active means inhibition mostly above about 24%, no sharp cut-off; inactive means mostly below about 32%
PolyA inh = yeast polyadenylation inhibition. S. cerevisiae SKY197-pL101 polyadenylation reporter, beta-gal luminescence; efflux-impaired pdr1/pdr3 knockout yeast; score 100 = 6 SD above DMSO. activity score, % at 12 µM. 0.02% of 300,000 active. AID 1875;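 active means lowest replicate activity score at least 50, where 100 means six control SD above control mean; inconclusive means lowest score under 50 but half or more replicates reach 50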;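 further: yeast exposed to compound for 9 h at 30 °C; higher score means more reporter readthrough which indicates perturbed polyadenylation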
NALP3 yeast inh = NALP3 inhibition in yeast | Yeast reconstituted NLRP3/ASC/caspase-1, beta-gal luminescence, 24 h | inhibition, % at 10 µM | 0.39% of 330,000 active;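 active means inhibition of 50% or more; inactive means inhibition below 50%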;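 further: plate controls were induced DMSO wells for no effect and uninduced yeast grown without galactose for full effect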
ZTA DNA inh = blocks Epstein-Barr virus ZTA, an EBNA-1 counter-screen | P03206 | ZTA-DNA binding, fluorescence polarization | inhibition, % at 11 µM | 0.15% of 320,000 active | AID 2234; in the data active means inhibition above about 33%
EBNA-1 inhibitor = blocks EBNA-1 binding to DNA; EBNA-1 DNA binding, fluorescence polarization; inhibition, % at 14.8 µM; 0.34% of 300,000 active; in the data active means inhibition above about 28%
dFosB act-2 = activators of mouse delta FosB homodimer DNA binding. shares compounds with dFosB act-1. purified delta FosB, TAMRA-CDK5 oligo fluorescence polarization; normalised: neutral wells 0, positive control 100. activation, % at 24.9 µM. 2,400 tested, under 10 active. AID 588690;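 active means highest replicate activation at or above 34% and every replicate reaching that threshold; inconclusive means meets only one of the two criteria; inactive means meets neither criterion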;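 further: higher polarization means more probe DNA bound by delta FosB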
* hit, by the source's call; ? = inconclusive; nt = no result given.

SMILES	dFosB act-1	NALP1 inh	PolyA inh	NALP3 yeast inh	ZTA DNA inh	EBNA-1 inhibitor	dFosB act-2
O=C(CN(Cc1ccccc1Cl)C(=O)c1csnn1)NCc1ccc2c(c1)OCO2	0.5	17.1	7.1	10.4	-18.6	9.3	nt
COc1ccc(C(=O)Nc2nnc(S(=O)(=O)N(C)Cc3ccc(F)cc3)s2)cc1OC	23.2*	7.1	-0.7	-6.4	13.4	8.2	4.8
CC(=O)Nc1ccc(NC(=O)COc2ccc(-c3ccc(C#N)cc3)cc2)cc1	33.6*	nt	5.2	12.1	12.2	-2.2	4.3
S=c1[nH]nc(-c2cc(-c3ccccc3)n[nH]2)n1/N=C/C=C/c1ccccc1	41.3*	-17.0	-0.5	20.9	20.8	6.1	0.1
O=C(Nc1cc(Br)ccc1O)c1cc(-c2cccs2)on1	49.0*	5.8	1.7	nt	-0.5	-3.2	-4.2
COc1cc2[nH]c(=O)n(Cc3ccc(C(=O)NCCCN4CCC(C)CC4)cc3)c(=O)c2cc1OC	27.6*	15.2	21.2	4.0	5.6	-5.2	3.7
Cc1ccc(-c2nc(CS(=O)(=O)CC(=O)NC3CCCCCC3)c(C)o2)cc1	7.2	17.6	3.0	-18.6	6.8	-13.0	nt
NC(=O)c1ccc(NC(=O)c2ccc3c(c2)CCN3S(=O)(=O)c2ccccc2)cc1	-4.5	-15.7	13.6	-2.3	3.8	20.5	nt
N#Cc1ccc(C23CC4(C2)[C@H](CN(CC2CCCCC2)[C@@H]4c2ccccc2)C3c2ccc(Cl)nc2)cc1 (some centres not stated)	24.8*	nt	-12.7	21.7	2.9	5.0	-0.5
CCc1ccccc1NC(=O)c1cc(S(=O)(=O)N2CCc3ccccc32)cn1C	25.8*	11.5	-12.6	-5.5	9.8	-6.9	-8.3
Cc1cc(C(F)(F)F)c(C#N)c(SCC(=O)Nc2nc3ccccc3s2)n1	-4.4	-1.8	17.1	21.2	5.8	-12.9	nt
Cc1nc2c(sc(=S)n2Cc2ccco2)c(=O)n1CC(=O)Nc1cc(F)ccc1F	102.6*	1.7	-1.8	5.1	-20.0	-5.8	1.9
O=C(Nc1ccc(Cl)cc1)Nc1ccc(-c2cnco2)cc1	39.3*	-2.5	-9.7	22.0	-7.0	10.1	3.1
CN(CC(O)Cn1c2ccccc2c2ccccc21)S(C)(=O)=O (configuration not stated)	-1.2	1.3	-6.2	2.6	0.7	-8.1	nt
Cc1ccc2sc(N(CCCN(C)C)C(=O)c3ccc(Br)s3)nc2c1C	6.7	4.1	15.9	26.6	-3.7	-3.3	nt
COc1ccccc1C1=NN(C(=O)c2ccccc2)C(c2ccc(Br)cc2)C1 (configuration not stated)	-5.8	22.9	-4.2	1.5	2.3	-13.0	nt
Cc1oc2cc(O)ccc2c(=O)c1Oc1ccc(F)cc1	18.7*	-2.4	-7.2	24.6	-11.2	-0.6	3.0
CN(Cc1nc2ccccc2c(=O)[nH]1)C(=O)C1CC(=O)N(c2cccc3ccccc23)C1 (configuration not stated)	-7.6	nt	nt	7.3	nt	nt	nt
Fc1ccc(NC(=S)N/N=C/c2cccc(Br)c2)c(F)c1	36.4*	4.0	-5.5	11.4	8.5	-1.4	2.0
COc1cccc(OCC(O)CN2CCC(CN3C(=O)c4cccc5cccc(c45)C3=O)CC2)c1 (configuration not stated)	45.5*	-2.3	-4.3	20.4	7.0	-22.1	3.5
COc1ccc(N2C(=O)C(CC(=O)Nc3ccc(Cl)cc3)N(NC(=O)c3cccc(F)c3)C2=S)cc1 (configuration not stated)	25.2*	nt	-0.3	-17.3	14.7	8.1	-6.1
COc1cc(/C=C/C(=O)NC(=O)c2ccccc2O)ccc1OC(C)=O	2.6	25.1	5.1	11.9	8.8	7.3	nt
O=C(CN1C(=O)NC2(CCCCCC2)C1=O)NCc1ccccc1Cl	1.1	nt	nt	8.9	nt	nt	nt
Cc1c(C#N)c(N)nc2c3c(sc12)NC(=O)CC3c1ccc(F)cc1 (configuration not stated)	-0.4	22.3	30.4	5.7	10.5	-13.4	nt
CN(C(=O)CSCC(=O)Nc1ccc(Cl)cc1)C1CCCCC1	-4.0	nt	nt	14.3	nt	nt	nt
COc1ccc(NC(=O)C2CCCN(S(=O)(=O)c3ccc4[nH]c(=O)ccc4c3)C2)cc1 (configuration not stated)	16.7*	8.4	11.8	5.1	-3.7	4.6	2.5
Cc1ccc(/C=C2/Sc3ccc(C(=O)NCCN4CCOCC4)cc3NC2=O)cc1	7.8	2.8	-3.1	1.3	-4.9	3.0	nt
CCCCn1c(Cn2nc(C(=O)O)c3ccccc3c2=O)nc2cc(S(N)(=O)=O)ccc21	-22.5	-2.7	-5.3	12.0	-1.5	9.6	nt

Compound activity deposited in PubChem BioAssay by several laboratories.
